# Results as given in PubChem BioAssay (EPA / NIEHS).
# The source made the active and inactive calls. Rule for the calls: active = hit-call score of the fitted dose curve at least 0.9, where 1 is the maximum; inactive = score below 0.9.
# Test: ATG_RORE_CIS: Attagene CIS-FACTORIAL HepG2 Assay for human RAR-related Orphan Receptor Element (RORE) (AID 2282959)
# Conditions: HepG2 Attagene cis-factorial RORE reporter, mRNA; actives raise or lower the signal
# Experimental: ATG_CIS is a cell-based, multiplexed-readout assay that uses HepG2, a human liver cell line, with measurements taken at 24 hours after chemical dosing in a 24-well plate.ATG_RORE_CIS is one of 52 assay component(s) measured or calculated from the ATG_CIS assay. It is designed to make measurements of mRNA induction, a form of inducible reporter, as detected with fluorescence intensity signals by Reverse transcription polymerase chain reaction (RT-PCR) and Capillary electrophoresis technology.Data from the assay component ATG_RORE_CIS was analyzed into 1 assay endpoint. This assay endpoint, ATG_RORE_CIS, was analyzed with bidirectional fitting relative to DMSO as the negative control and baseline of activity. Using a type of inducible reporter, measures of mRNA for gain or loss-of-signal activity can be used to understand the reporter gene at the transcription factor-level as they relate to the gene RORA and RORB and RORC. Furthermore, this assay endpoint can be referred to as a primary readout, because this assay has produced multiple assay endpoints where this one serves a reporter gene function. To generalize the intended target to other relatable targets, this assay endpoint is annotated to the nuclear receptor intended target family, where the subfamily is orphan.
# Human liver HepG2 cells are transiently transfected with multiple reporter transcription units (MRTUs) in 6-well plates using FuGene 6 reagent (Roche; 3 ml FuGene/1 mg DNA). The MRTU constructs are regulated by a cis-regulating element (promoter). […] A major difference between the CIS and TRANS system is that in CIS activities of endogenous TFs are measured, whereas the TRANS assay evaluates changes in activities of exogenous, chimeric NR-Gal4 proteins. […] At the end of 24 hour incubation, total RNA was isolated using TriZol reagent (Invitrogen). The isolated RNA is then reverse-transcribed using oligo(dT) primer and Mo-MLV reverse transcriptase (Invitrogen) with DNAse I (Ambion) treatment for 30 min. The one-tenth of the produced cDNA was amplified by PCR using Taq DNA polymerase (Invitrogen) and two reporter sequence-specific primers. The PCR products were fluorescently labeled by primer extension with 6-arboxyfluorescein (6-FAM) 5'-labeled reporter sequence-specific primer (2 min at 95 C, 20 s at 68 C and 10 min at 72 C) and these products were digested with 5U of HpaI (New England Biolabs) for 2h at 37 C. The fragments were purified using Qiaquick PCR columns (Qiagen), analyzed on an ABI 3130xL genetic analyzer (Applied Biosystems) with peak positions identified by using a set of X-rhodamine (ROX)-labeled MapMarker1000 molecular weight standards (BioVentures). The raw capillary electrophoresis data was processed using Attagraph software (Attagene).
Structure (SMILES),outcome,AC50
COC(CC(C)CCCC(C)(C)O)OC (stereo not given),inactive,
CC1(C)C(=O)N(Cl)C(=O)N1Br,inactive,
CC=Cc1ccc(OC)c(OC)c1,inactive,
CCCCCCCCCC(C)C=O (stereo not given),inactive,
COC(C)(C)CCO,inactive,
Cc1c(C2(c3cc(Br)c(O)c(Br)c3C)OS(=O)(=O)c3ccccc32)cc(Br)c(O)c1Br,inactive,
O=[N+]([O-])c1cccc(Cl)c1,inactive,
O=CCc1ccccc1,inactive,
CCc1ccc(O)c(OC)c1,inactive,
CC(=O)c1ccccn1,inactive,
Cc1ccc(OC(=O)c2ccccc2O)cc1,inactive,
c1ccc(CCc2ccccc2)cc1,inactive,
COC(=O)c1cccnc1,inactive,
O=C(CC(=O)c1ccccc1)c1ccccc1,,26.7 µM (active)
Nc1ccc(Cl)c([N+](=O)[O-])c1,inactive,
O=C(c1ccccc1)C(O)c1ccccc1 (stereo not given),inactive,
Brc1ccc(Br)c(Br)c1,inactive,
CCC1(c2ccccc2)C(=O)NCNC1=O,inactive,
C=COCCOCCOC=C,inactive,
CN1CCOCC1,inactive,

Structure (SMILES),outcome,AC50
Cc1cc(S(=O)(=O)O)ccc1N=Nc1c(O)ccc2ccccc12,,4.16 µM (active)
CCCCCCC(C)Nc1ccc(Nc2ccccc2)cc1 (stereo not given),inactive,
CC(C)C[C@H](NC(=O)OCC1c2ccccc2-c2ccccc21)C(=O)O,inactive,
O=CN1CCOCC1,inactive,
CSCCC=O,inactive,
C[N+](C)(C)CCCCCC[N+](C)(C)C,inactive,
C=CCCCCCCCCCC,inactive,
OCC#CCO,inactive,
CCOC(=O)C1OC1c1ccccc1 (stereo not given),inactive,
CC1(C)COCN1,inactive,
Nc1ccc(NCCO)c([N+](=O)[O-])c1,inactive,
CC(=O)O[C@@H]1C[C@@H]2CC[C@@]1(C)C2(C)C,inactive,
CCC(C)S (stereo not given),inactive,
Oc1c(Cl)cc(Cl)c(Cl)c1Cc1c(O)c(Cl)cc(Cl)c1Cl,,2.2 µM (active)
IC(I)I,inactive,
C=C(C)CNCC,inactive,
CS(=O)(=O)c1ccc(C2=C(c3ccccc3)C(=O)OC2)cc1,inactive,
CC(C)c1ccccc1O,inactive,
CC/C=C\CC/C=C/CO,inactive,
CC(=O)C1(C)CC2=C(CCCC2(C)C)CC1C (stereo not given),,74.4 µM (active)
